Only some compounds are listed: those with a hit (about 6.1% of all), similar ones and a draw of the others.
15-hLO inh – 15-hLO (ALOX15) enzyme inhibition; 1.4% of 74,000 active; P16050; Potency, µM (series often up to 57.1 µM), hits mostly inhibitors; AID 887; purified 15hLO-1, xylenol orange hydroperoxide absorbance; note: nearly all actives have a fitted effect of over 55% in size
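Inhibition is scored from a chromogenic endpoint. After 15 min enzyme-compound contact, arachidonic acid (50 uM final) reacts 6 min with 40 nM 15hLO-1 at room temperature, then Fe-XO reagent is added for 30 min and absorbance ratio recorded.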
Tau fil binding – binders of human tau filaments. recombinant tau filaments, thioflavin S fluorescence, 15 h; filaments grown with octadecylsulfate alongside compound. Potency, µM (series often up to 57.1 µM). 2% of 71,000 active. AID 596;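 note: actives lower thioflavin S fluorescence by blocking filaments or displacing dye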
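Quantitative HTS: thioflavine S signal from ODS-induced tau filaments, excited at 450 nm, emission 510 nm. Conditions: 1 uM tau, 30 uM ODS, 15 h at 37 C, pH 7.4.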
FLuc inh – inhibitors of firefly luciferase. Potency, µM (top dose mostly 57.1 µM), actives largely listed as inhibitors. AID 411. 2.2% of 72,000 active. P08659. purified firefly luciferase, luminescence, 8 min; note: nearly all actives have a fitted effect of over 40% in size
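Titration-based qHTS; buffer 50 mM imidazole pH 7.2, 50 mM KCl, 7 mM MgCl2, 10 uM ATP, 0.01% Tween 20, 0.05% BSA; luciferase/luciferin detector mix added after compound; 8 min, ambient; luminescence.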
Hsp90 Hop PPI – changes Hsp90-Hop TPR2A binding signal, up or down; Potency, µM (doses to about 57 µM); 0.44% of 71,000 active; AlphaScreen TPR2A-His6 binding biotin-Hsp90 C-terminal peptide; active = well fitted curve in either direction with a large enough effect; inconclusive = small, poorly fitted or top-dose-only effect, or another doubt
ERK AVP block – vasopressin-driven ERK pathway inhibition; 0.99% of 72,000 active; Potency, µM (doses to about 57.5 µM), actives largely listed as inhibitors; AID 995; HEK293-V1b, vasopressin-stimulated pERK AlphaScreen; note: nearly all actives have a fitted effect of over 55% in size
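HEK293 cells stably expressing V1b receptor, preincubated 30 min at 37 °C with compound, then stimulated 5 min with 25 nM vasopressin. Phospho-ERK by AlphaScreen SureFire after 5 h RT; normalized to DMSO and vasopressin; AC50 by Hill fit.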
PK Bst – pyruvate kinase (B. stearothermophilus) modulation; 1.2% of 51,000 active; Potency, µM; purified pyruvate kinase, luminescence ATP production; ribose 5-phosphate activator present at AC10; in the data active = potency below about 11 µM; inconclusive = mostly about 12 µM to 25 µM;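 the screen sought inhibitors and activators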
Hits are given with their value; [ ] = another dose, or the depositor's remark. Unless noted, calls come from the whole dose curve; as a rule, active = well fitted curve in the direction sought with a large enough effect; inconclusive = small, poorly fitted or top-dose-only effect, or another doubt; inactive = no such curve, though single readings can be large; an effect the other way counts as inactive or inconclusive.

For Cn1c(=O)c2c(nc(NCCNc3nc4c(c(=O)n(C)c(=O)n4C)n3C)n2C)n(C)c1=O the results were 15-hLO inh inactive[11.4 µM], Tau fil binding inactive[11.4 µM], FLuc inh inactive[11.4 µM], Hsp90 Hop PPI inconclusive and ERK AVP block inactive[11.5 µM].
COc1ccc(-c2c3c(nc4sc(C(=O)Nc5cc(C)on5)c(N)c24)CCC3)cc1 was read as 15-hLO inh inactive, Tau fil binding inactive, FLuc inh inactive, Hsp90 Hop PPI inactive, ERK AVP block 7.9µM and PK Bst inactive.
`O=c1c(CCc2ccccc2)nc2cnc(N3CCNCC3)nc2n1Cc1ccc(F)cc1` gave 15-hLO inh inactive, Tau fil binding inactive, FLuc inh inactive[11.4 µM], Hsp90 Hop PPI inactive and ERK AVP block inconclusive.
Screening COc1cccc(C(=O)NC2CC3CCCC(C2)N3CC(=O)Nc2ccc(N(C)C)cc2)c1 (stereo not given) returned 15-hLO inh inactive, Tau fil binding 13µM, FLuc inh inactive, Hsp90 Hop PPI inconclusive, ERK AVP block inactive and PK Bst inactive.
For COc1ccc(Oc2ncc3ncc(=O)n(CCC#N)c3n2)cc1 the results were 15-hLO inh inactive, Tau fil binding inactive, FLuc inh inactive[11.4 µM], Hsp90 Hop PPI inactive and ERK AVP block inactive.
`CCn1c(C(=O)NCCCc2ccccc2)cc2sccc21` gave 15-hLO inh 20µM.
Screening CN(C)c1ccc(-c2noc(-c3ccccc3O)n2)cc1 returned 15-hLO inh inactive, Tau fil binding inactive, FLuc inh 1µM, Hsp90 Hop PPI inactive, ERK AVP block inactive and PK Bst inactive.
CC(=O)OC1CC[C@]2(C)C(CC[C@@]3(C)C2C(=O)C=C2C4C(C)C(C)CC[C@@]4(C(=O)O)CCC23C)C1(C)C (stereo not given in full) was read as 15-hLO inh inactive and ERK AVP block inactive.
For COc1cccc(NC(=O)CNC(=O)c2ccccc2)c1 the results were 15-hLO inh inactive, Tau fil binding inactive, FLuc inh inactive, Hsp90 Hop PPI inactive, ERK AVP block inactive and PK Bst inactive.
For COCCNc1ncnc2ccc(-c3cccc(OC)c3)cc12 the results were 15-hLO inh inactive, Tau fil binding inactive, FLuc inh inactive[2.29 µM], Hsp90 Hop PPI inactive and ERK AVP block inactive.
Screening O=C1CN(C(=O)COC(=O)CCC(=O)c2ccc3c(c2)OCCO3)c2ccccc2N1 returned 15-hLO inh inactive, Tau fil binding inactive, FLuc inh 20µM, Hsp90 Hop PPI inactive and ERK AVP block inactive.
CC(C)NC(=O)Nc1cccs1 was read as 15-hLO inh inactive.
CC(C)CC(/C(O)=C(\C#N)c1nc2ccccc2[nH]1)N1C(=O)c2ccccc2C1=O (stereo not given) was read as 15-hLO inh inactive, Tau fil binding 12.6µM, FLuc inh inactive, Hsp90 Hop PPI inactive and ERK AVP block inconclusive.
`CCNc1ncc2ncc(=O)n(CCOC)c2n1` gave 15-hLO inh inconclusive, Tau fil binding inactive, FLuc inh inactive[11.4 µM], Hsp90 Hop PPI inactive and ERK AVP block inactive.
Screening CCC(=O)Nc1ccc(NC(=O)c2ccco2)c(OC)c1 returned 15-hLO inh inactive, Tau fil binding inactive, FLuc inh inactive, Hsp90 Hop PPI inactive and ERK AVP block inactive.
`Cc1cccc(-n2ncc3c(Nc4ccc(F)cc4)ncnc32)c1` gave 15-hLO inh inactive, Tau fil binding inactive, FLuc inh inconclusive and Hsp90 Hop PPI inactive.
For O=C(c1ccc(Cc2nc3ccccc3[nH]2)cc1)N1CCCCC1 the results were 15-hLO inh inactive.
Screening CN1CCN(Cc2nc3c(c(=O)n(C)c(=O)n3C)n2Cc2ccccc2Cl)CC1 returned 15-hLO inh inconclusive, Tau fil binding inactive, FLuc inh 12.6µM and Hsp90 Hop PPI inactive.
Screening O=C(Nc1ccc2nc(-c3cccs3)[nH]c2c1)c1ccco1 returned 15-hLO inh inactive, Tau fil binding inactive, FLuc inh 10µM, Hsp90 Hop PPI inactive, ERK AVP block inactive and PK Bst 9.46.
